Experimental data: PubChem BioAssay (NCATS)
Results filed as inconclusive are left out. Calls of active or inactive are those of the source. The call rests on the fitted dose curve; in most records, active means well fitted cell-killing curve with a large enough effect; inconclusive means small, poorly fitted or top-dose-only effect, or effect the other way; inactive means flat fitted curve, though single readings scatter.

How the values were obtained:
Assay in all cases: Primary qHTS to identify gynecologic anti-cancer compounds using libraries of approved drugs and bioactive compounds (AID 1345084); further: nearly all actives have a fitted effect of over 55% in size
C33A = details: Gynecologic cancer cell panel viability, ATPlite luminescence, 48 h; series mostly up to 57.5 µM
Procedure, shortened: (§1)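 Five-concentration response, 48 h; readout is ATP-driven luciferase luminescence.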

CAOV3 = details: Gynecologic cancer cell panel viability, ATPlite luminescence, 48 h; series mostly up to 57.5 µM
Procedure, shortened: as §1

CASKI = details: Gynecologic cancer cell panel viability, ATPlite luminescence, 48 h; series mostly up to 57.5 µM
Procedure, shortened: as §1

Es-2 = details: Gynecologic cancer cell panel viability, ATPlite luminescence, 48 h; series mostly up to 57.5 µM
Procedure, shortened: as §1

HeLa = details: Gynecologic cancer cell panel viability, ATPlite luminescence, 48 h; series mostly up to 57.5 µM
Procedure, shortened: as §1

Hek293T = details: Gynecologic cancer cell panel viability, ATPlite luminescence, 48 h, control line for the selectivity index; series mostly up to 57.5 µM
Procedure, shortened: as §1

JEG-3 = details: Gynecologic cancer cell panel viability, ATPlite luminescence, 48 h; series mostly up to 57.5 µM
Procedure, shortened: as §1

OV90 = details: Gynecologic cancer cell panel viability, ATPlite luminescence, 48 h; series mostly up to 57.5 µM
Procedure, shortened: as §1

PA-1 = details: Gynecologic cancer cell panel viability, ATPlite luminescence, 48 h; series mostly up to 57.5 µM
Procedure, shortened: as §1

SKOV3 = details: Gynecologic cancer cell panel viability, ATPlite luminescence, 48 h; series mostly up to 57.5 µM
Procedure, shortened: as §1

Tov-21-G = details: Gynecologic cancer cell panel viability, ATPlite luminescence, 48 h; series mostly up to 57.5 µM
Procedure, shortened: as §1

Tov112D = details: Gynecologic cancer cell panel viability, ATPlite luminescence, 48 h; series mostly up to 57.5 µM
Procedure, shortened: as §1
On the % scale 0 is the no-effect control and ±100 the full control effect.

C[C@@H]1O[C@@H](O[C@H]2[C@H](O)[C@@H](O[C@@H]3O[C@H](CO)[C@@H](O)[C@H](O[C@@H]4O[C@H](CO)[C@@H](O)[C@H](O)[C@H]4O)[C@H]3O)[C@H](O[C@H]3CC[C@@]4(C)C(=CC[C@@H]5C4CC[C@@]4(C)C5C[C@@H]5OC6(CC[C@@](C)(CO[C@@H]7O[C@H](CO)[C@@H](O)[C@H](O)[C@H]7O)O6)[C@@H](C)[C@@H]54)C3)O[C@@H]2CO)[C@H](O)[C@H](O)[C@H]1OC1OC(CO)C(O)C(O)C1O (stereo partly drawn)
inactive: activity change, negative = cytotoxicity (C33A) 0.138% [at 6.55 µM] | activity change, negative = cytotoxicity (CAOV3) 7.26% [at 6.55 µM] | activity change, negative = cytotoxicity (CASKI) -16.9% [at 6.55 µM] | activity change, negative = cytotoxicity (Es-2) -3.32% [at 6.55 µM] | activity change, negative = cytotoxicity (HeLa) -0.928% [at 6.55 µM] | activity change, negative = cytotoxicity (Hek293T) 3.68% [at 6.55 µM] | activity change, negative = cytotoxicity (JEG-3) 1.09% [at 6.55 µM] | activity change, negative = cytotoxicity (OV90) -1.64% [at 6.55 µM] | activity change, negative = cytotoxicity (PA-1) 10.2% [at 6.55 µM] | activity change, negative = cytotoxicity (SKOV3) -3.09% [at 6.55 µM] | activity change, negative = cytotoxicity (Tov-21-G) -0.0744% [at 6.55 µM] | activity change, negative = cytotoxicity (Tov112D) 5.26% [at 6.55 µM]

C/C1=C\CC[C@]2(C)O[C@@H]2[C@H](O)[C@H](C(C)C)[C@H](OC(=O)/C=C/c2ccccc2)C1
inactive: Potency (C33A) | Potency (CAOV3) | Potency (CASKI) | Potency (Es-2) | Potency (HeLa) | Potency (Hek293T) | Potency (JEG-3) | Potency (OV90) | Potency (PA-1) | Potency (SKOV3) | Potency (Tov-21-G) | Potency (Tov112D)

CCCC(=O)NCCc1csc(-c2ccc(Cl)cc2)n1
inactive: Potency (C33A) | Potency (CAOV3) | Potency (CASKI) | Potency (Es-2) | Potency (HeLa) | Potency (Hek293T) | Potency (JEG-3) | Potency (OV90) | Potency (PA-1) | Potency (SKOV3) | Potency (Tov-21-G) | Potency (Tov112D)

C=C1C(=O)O[C@@H]2C[C@H](C)[C@@]3(O)C=C(C(C)=O)[C@]4(CC3C[C@H]12)C(=O)O[C@H]1C[C@@H](C)C(CCC(C)=O)=CC[C@H]14 (stereo partly drawn)
inactive: Potency (C33A) | Potency (CAOV3) | Potency (CASKI) | Potency (Es-2) | Potency (HeLa) | Potency (Hek293T) | Potency (JEG-3) | Potency (OV90) | Potency (PA-1) | Potency (SKOV3) | Potency (Tov-21-G) | Potency (Tov112D)

C=C1C(=O)O[C@H]2[C@H]1CC/C(C)=C/CC[C@@]1(C)O[C@@H]21
inactive: Potency (C33A) | Potency (CAOV3) | Potency (CASKI) | Potency (Es-2) | Potency (HeLa) | Potency (Hek293T) | Potency (JEG-3) | Potency (OV90) | Potency (PA-1) | Potency (SKOV3) | Potency (Tov-21-G) | Potency (Tov112D)

Cc1nc2sc(C(=O)NCc3ccncc3)c(N)c2c(C)c1Cl
inactive: Potency (C33A) | Potency (CAOV3) | Potency (CASKI) | Potency (Es-2) | Potency (HeLa) | Potency (Hek293T) | Potency (JEG-3) | Potency (OV90) | Potency (PA-1) | Potency (SKOV3) | Potency (Tov-21-G) | Potency (Tov112D)

CC(C)C(C(=O)N(C)C(C)C(N)=O)N(C)C(=O)C1CCCN1C(=O)/C=C/C=C/C(O)C(C)O (stereo not drawn)
inactive: Potency (C33A) | Potency (CAOV3) | Potency (CASKI) | Potency (Es-2) | Potency (HeLa) | Potency (Hek293T) | Potency (JEG-3) | Potency (OV90) | Potency (PA-1) | Potency (SKOV3) | Potency (Tov-21-G) | Potency (Tov112D)

COc1ccc(C(O)C(C)OC2OC(CO)C(O)C(O)C2O)cc1 (stereo not drawn)
inactive: Potency (C33A) | Potency (CAOV3) | Potency (CASKI) | Potency (Es-2) | Potency (HeLa) | Potency (Hek293T) | Potency (JEG-3) | Potency (OV90) | Potency (PA-1) | Potency (SKOV3) | Potency (Tov-21-G) | Potency (Tov112D)

COc1c2c(c(C)c3c1C(=O)OC3)O[C@@]1(C)CCC3(C(C)(C)O)OC(=O)CC[C@]3(C)[C@H]1C2 (stereo partly drawn)
inactive: Potency (C33A) | Potency (CAOV3) | Potency (CASKI) | Potency (Es-2) | Potency (HeLa) | Potency (Hek293T) | Potency (JEG-3) | Potency (OV90) | Potency (PA-1) | Potency (SKOV3) | Potency (Tov-21-G) | Potency (Tov112D)

CC1(C)CCCC2(C)C1CC=C1C(=O)OC(O)C12O (stereo not drawn)
inactive: Potency (C33A) | Potency (CAOV3) | Potency (CASKI) | Potency (Es-2) | Potency (HeLa) | Potency (Hek293T) | Potency (JEG-3) | Potency (OV90) | Potency (PA-1) | Potency (SKOV3) | Potency (Tov-21-G) | Potency (Tov112D)

C[C@@H]1CC[C@@]2(OC1)O[C@H]1C[C@H]3[C@@H]4CC=C5C[C@@H](O)CC[C@]5(C)[C@H]4CC[C@]3(C)[C@H]1[C@@H]2C
inactive: Potency (C33A) | Potency (CAOV3) | Potency (CASKI) | Potency (Es-2) | Potency (HeLa) | Potency (Hek293T) | Potency (JEG-3) | Potency (OV90) | Potency (PA-1) | Potency (SKOV3) | Potency (Tov-21-G) | Potency (Tov112D)

C=C1C(O)C(O)C2(CC3C(C)=CCC4C(C)(CO)CCCC34C)OC2C1O (stereo not drawn)
inactive: Potency (C33A) | Potency (CAOV3) | Potency (CASKI) | Potency (Es-2) | Potency (HeLa) | Potency (Hek293T) | Potency (JEG-3) | Potency (OV90) | Potency (PA-1) | Potency (SKOV3) | Potency (Tov-21-G) | Potency (Tov112D)

CC(C)(O)/C=C/C1=CC(=O)[C@@](C)(O)C[C@H]1O
inactive: Potency (C33A) | Potency (CAOV3) | Potency (CASKI) | Potency (Es-2) | Potency (HeLa) | Potency (Hek293T) | Potency (JEG-3) | Potency (OV90) | Potency (PA-1) | Potency (SKOV3) | Potency (Tov-21-G) | Potency (Tov112D)

C[C@H]1CC(=O)Nc2cccc(-c3cnn(C(C)(C)C)c3)c2N1
inactive: Potency (C33A) | Potency (CAOV3) | Potency (CASKI) | Potency (Es-2) | Potency (HeLa) | Potency (Hek293T) | Potency (JEG-3) | Potency (OV90) | Potency (PA-1) | Potency (SKOV3) | Potency (Tov-21-G) | Potency (Tov112D)

CC12CCC3c4ccc(O)cc4CCC3C1CC(OC1OC(C(=O)O)C(O)C(O)C1O)C2O (stereo not drawn)
inactive: Potency (C33A) | Potency (CAOV3) | Potency (CASKI) | Potency (Es-2) | Potency (HeLa) | Potency (Hek293T) | Potency (JEG-3) | Potency (OV90) | Potency (PA-1) | Potency (SKOV3) | Potency (Tov-21-G) | Potency (Tov112D)

C=C1C[C@]23C[C@H]1CC[C@H]2C1=C[C@H]2OC(=O)[C@@](C)([C@H]1[C@@H]3C(=O)O)[C@H]2O
inactive: Potency (C33A) | Potency (CAOV3) | Potency (CASKI) | Potency (Es-2) | Potency (HeLa) | Potency (Hek293T) | Potency (JEG-3) | Potency (OV90) | Potency (PA-1) | Potency (SKOV3) | Potency (Tov-21-G) | Potency (Tov112D)

CC(C)C(C#N)O[C@@H]1O[C@H](CO[C@@H]2O[C@@H](C)[C@H](O)[C@@H](O)[C@H]2O)[C@@H](O)[C@H](O)[C@H]1O (stereo partly drawn)
inactive: Potency (C33A) | Potency (CAOV3) | Potency (CASKI) | Potency (Es-2) | Potency (HeLa) | Potency (Hek293T) | Potency (JEG-3) | Potency (OV90) | Potency (PA-1) | Potency (SKOV3) | Potency (Tov-21-G) | Potency (Tov112D)

CC1=CC(=O)C2(OC3OC(C)C(O)C(OC(=O)/C=C/c4ccccc4)C3O)C=COC(OC3OC(CO)C(O)C(O)C3O)C12 (stereo not drawn)
inactive: Potency (C33A) | Potency (CAOV3) | Potency (CASKI) | Potency (Es-2) | Potency (HeLa) | Potency (Hek293T) | Potency (JEG-3) | Potency (OV90) | Potency (PA-1) | Potency (SKOV3) | Potency (Tov-21-G) | Potency (Tov112D)

CC1(C)CCCC2(C)C1C(O)C=C(CO)C2(O)CO (stereo not drawn)
inactive: Potency (C33A) | Potency (CAOV3) | Potency (CASKI) | Potency (Es-2) | Potency (HeLa) | Potency (Hek293T) | Potency (JEG-3) | Potency (OV90) | Potency (PA-1) | Potency (SKOV3) | Potency (Tov-21-G) | Potency (Tov112D)
